# Reference: PubChem BioAssay (NCI)
# The panel holds about 83,000 compounds, 20% with a hit somewhere; the sample as a whole holds those more often.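 Cells were grown in 96-well plates and exposed to the test compound at a single concentration for 48 hours; results are reported as percent growth, with values below 10 considered active.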 Unmarked numbers belong to inactive results. Activity calls are given as the source filed them.
# Test system: COLO 205 colon
# Assay: NCI-60 one-dose screen, 48 h (100 = growth as untreated, 0 = no growth, -100 = all killed)
# Conditions: 10 µM
row,Compound,growth
1,COc1ccc(C(C)C=O)cc1 (centres undefined),115%
2,CCCNc1ccc(C2=NCCCN2)cc1,99.5%
3,CC1(C)/C(=C\CO)C2CCC1C2 (centres undefined),111%
4,CCC(=O)Oc1ccc(OC)cc1,110%
5,CCOC(=O)C/C(C)=N\O,104%
6,CCCCN(CCCC)CCCO,105%
7,O=C(Nc1ccccc1C(=O)NCC1CC1)c1cccs1,116%
8,CC(=O)Nc1ccc(NC(C)=O)c2c1C(=O)c1ccccc1C2=O,87.6%
9,O=C(N/N=C\c1cc(Br)cc(Br)c1O)N/N=C/c1cc(Br)cc(Br)c1O,62.1%
10,O=C(O)c1ccc(S(=O)(=O)O)cc1,129%
11,CCOC(=O)/C(C#N)=C/c1cccc(C)c1,119%
12,O=C(Nc1ccccc1)OCCc1ccccc1,119%
13,COCCCNC(=O)c1nnn2c1nc(N)c1cc(Cl)ccc12,77.7%
14,NC(CSC(c1ccccc1)(c1ccccc1)c1ccccc1)C(=O)O (centres undefined),23.2%
15,OCc1cccc2ccccc12,114%
16,CN(C)c1ccc(C(c2ccc(O)cc2)c2ccc(N(C)C)cc2)cc1,101%
17,COc1cc2c(cc1OC)[C@H](C(=O)O)[C@@H](c1ccc(OC(C)C)c(OC)c1)N(C)C2=O,118%
18,NC(C(=O)O)c1ccc([N+](=O)[O-])cc1 (centres undefined),104%
19,Cc1ccc(Cl)cc1NC(=O)N(C)CCO,144%
20,CCC/C=C(\C)C(C)(C#N)C(=O)OCC (centres undefined),110%

row,Compound,growth
1,COc1cc(/C=C/C(=O)c2ccccc2)cc(OC)c1OC,48%
2,O=C1c2ccccc2C(=O)c2c1ccc(C(=O)O)c2[N+](=O)[O-],108%
3,CC1=CC(C)(C)NC(=S)N1c1ccc(S(=O)(=O)O)c2cccc(S(=O)(=O)O)c12,102%
4,COC(=O)Nc1nc2ccc(C(=O)c3ccc(F)cc3)cc2[nH]1,-37.7% (active)
5,C=CC(=O)OCCCCCCCC,107%
6,O=[N+]([O-])c1ccc(Cl)c(S(=O)(=O)O)c1,118%
7,CN(C)C(C)(C)CC(C)(C)C,106%
8,N#CC(=Nc1cccc(F)c1)C1=C(O)c2ccccc2C1=O,96%
9,Cc1c(O)cnc2nn(-c3ccccc3)c(=N)n12,123%
10,O=c1[nH]n(-c2ccccc2)c(=O)cc1Cl,104%
11,O=C(NCO)c1ccccc1,106%
12,COc1cc(CCN=Cc2ccccc2O)c([N+](=O)[O-])cc1OC,110%
13,CC[N+](C)(CC)CCO,114%
14,COc1cc(C(N)=O)cc(OC)c1OC,101%
15,COC(=O)CCCCC1=CCC2C(=O)C=C(O)C2C1 (centres undefined),111%
16,CC(C)(C)n1nc(C2CC2)c(Br)c1NC(=O)c1ccccc1F,104%
17,C=CCNc1nnc(C)s1,122%
18,COc1cc(/C=N\Nc2ccccc2)ccc1OC(=O)c1ccccc1,84.8%
19,COC(=O)c1ccc(NC(=O)CCl)cc1,103%
